# Assay results published in the supplement of paper PMC11732987, “Enantioselective OTUD7B fragment discovery through chemoproteomics screening and high-throughput optimisation” (Communications Chemistry, 2025).
# A number with no mark means an inactive call.
# Experiments:
# Experiment in all cases: log2 ratio of Biotin-Ahx-Ub-VS probe labelling (fragment/DMSO); higher = less target engagement (more negative = stronger competition), active = hit call of the paper (q ≤ 0.05, log2 ratio ≤ -1)
# Conditions in all cases: compound concentration: 200 uM; treatment time: 3 h
# [1] = molecular target: T1, USP19 (UniProt O94966)
# T1 sequence (whole entry): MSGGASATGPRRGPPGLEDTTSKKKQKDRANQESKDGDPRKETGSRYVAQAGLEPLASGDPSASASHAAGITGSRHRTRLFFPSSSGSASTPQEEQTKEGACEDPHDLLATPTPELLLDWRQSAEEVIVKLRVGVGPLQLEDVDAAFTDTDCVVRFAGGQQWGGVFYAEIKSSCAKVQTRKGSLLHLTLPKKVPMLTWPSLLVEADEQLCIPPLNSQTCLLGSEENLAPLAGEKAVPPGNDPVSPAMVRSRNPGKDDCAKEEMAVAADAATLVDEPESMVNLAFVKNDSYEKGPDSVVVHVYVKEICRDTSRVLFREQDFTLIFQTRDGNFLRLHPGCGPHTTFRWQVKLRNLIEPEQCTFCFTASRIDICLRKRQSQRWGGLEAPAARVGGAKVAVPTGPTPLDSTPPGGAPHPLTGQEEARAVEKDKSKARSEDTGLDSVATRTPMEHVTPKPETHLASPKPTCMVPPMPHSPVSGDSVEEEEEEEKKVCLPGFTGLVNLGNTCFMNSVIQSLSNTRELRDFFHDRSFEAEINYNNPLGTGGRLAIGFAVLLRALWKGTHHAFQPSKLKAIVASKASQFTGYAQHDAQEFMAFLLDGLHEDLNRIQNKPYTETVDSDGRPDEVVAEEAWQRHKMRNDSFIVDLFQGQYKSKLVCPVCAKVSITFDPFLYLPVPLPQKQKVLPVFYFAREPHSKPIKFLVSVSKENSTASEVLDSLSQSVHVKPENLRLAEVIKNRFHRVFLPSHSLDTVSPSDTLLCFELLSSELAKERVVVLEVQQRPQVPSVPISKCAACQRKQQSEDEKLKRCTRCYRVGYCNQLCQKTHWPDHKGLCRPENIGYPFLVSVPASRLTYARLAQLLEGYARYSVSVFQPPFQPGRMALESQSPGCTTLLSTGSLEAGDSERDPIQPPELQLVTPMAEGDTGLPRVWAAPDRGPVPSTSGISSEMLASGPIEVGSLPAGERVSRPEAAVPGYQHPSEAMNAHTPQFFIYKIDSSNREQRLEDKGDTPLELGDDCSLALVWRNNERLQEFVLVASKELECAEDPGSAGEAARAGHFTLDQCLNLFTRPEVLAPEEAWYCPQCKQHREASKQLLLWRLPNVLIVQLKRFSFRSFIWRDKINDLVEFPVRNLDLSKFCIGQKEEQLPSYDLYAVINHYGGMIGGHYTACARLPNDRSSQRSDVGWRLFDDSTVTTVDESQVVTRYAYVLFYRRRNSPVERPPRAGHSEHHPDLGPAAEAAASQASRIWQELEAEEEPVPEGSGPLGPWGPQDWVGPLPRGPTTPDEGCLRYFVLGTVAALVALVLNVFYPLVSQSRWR
# Procedure, shortened: (§1)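 Global-median-normalised Spectronaut label-free quantities were compared by unpaired t-test, and values are average log2 ratios of fragment over vehicle. Only proteins with ≥2 unique peptides were used. HEK293T lysate (495 µg per sample) was treated in triplicate with fragment at 200 µM or vehicle for 3 h and then with Biotin-Ahx-Ub-VS at 0.5 µM final for 1 h. Labelled DUBs were then NeutrAvidin-enriched, digested with LysC and trypsin, and run by diaPASEF LC-MS/MS.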
# [2] = molecular target: T2, USP22 (UniProt Q9UPT9)
# T2 sequence (whole entry): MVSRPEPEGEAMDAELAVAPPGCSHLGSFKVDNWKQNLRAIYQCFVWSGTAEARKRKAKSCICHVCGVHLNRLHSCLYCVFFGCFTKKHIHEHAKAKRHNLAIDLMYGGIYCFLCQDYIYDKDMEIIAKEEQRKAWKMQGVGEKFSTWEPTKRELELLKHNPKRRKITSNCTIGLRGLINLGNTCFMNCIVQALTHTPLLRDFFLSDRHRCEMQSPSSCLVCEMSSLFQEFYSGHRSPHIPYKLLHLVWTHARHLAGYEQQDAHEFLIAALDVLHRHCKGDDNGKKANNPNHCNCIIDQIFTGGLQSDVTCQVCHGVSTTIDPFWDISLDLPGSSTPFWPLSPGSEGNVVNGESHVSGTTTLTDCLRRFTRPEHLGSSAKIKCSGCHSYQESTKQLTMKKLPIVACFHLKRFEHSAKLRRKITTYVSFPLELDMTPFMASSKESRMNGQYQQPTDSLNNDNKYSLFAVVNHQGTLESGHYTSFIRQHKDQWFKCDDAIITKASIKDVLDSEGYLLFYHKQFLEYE
# Procedure, shortened: as §1
# [3] = molecular target: USP24 (UniProt Q9UPU5)
# Chain of USP24 (Q9UPU5 whole entry): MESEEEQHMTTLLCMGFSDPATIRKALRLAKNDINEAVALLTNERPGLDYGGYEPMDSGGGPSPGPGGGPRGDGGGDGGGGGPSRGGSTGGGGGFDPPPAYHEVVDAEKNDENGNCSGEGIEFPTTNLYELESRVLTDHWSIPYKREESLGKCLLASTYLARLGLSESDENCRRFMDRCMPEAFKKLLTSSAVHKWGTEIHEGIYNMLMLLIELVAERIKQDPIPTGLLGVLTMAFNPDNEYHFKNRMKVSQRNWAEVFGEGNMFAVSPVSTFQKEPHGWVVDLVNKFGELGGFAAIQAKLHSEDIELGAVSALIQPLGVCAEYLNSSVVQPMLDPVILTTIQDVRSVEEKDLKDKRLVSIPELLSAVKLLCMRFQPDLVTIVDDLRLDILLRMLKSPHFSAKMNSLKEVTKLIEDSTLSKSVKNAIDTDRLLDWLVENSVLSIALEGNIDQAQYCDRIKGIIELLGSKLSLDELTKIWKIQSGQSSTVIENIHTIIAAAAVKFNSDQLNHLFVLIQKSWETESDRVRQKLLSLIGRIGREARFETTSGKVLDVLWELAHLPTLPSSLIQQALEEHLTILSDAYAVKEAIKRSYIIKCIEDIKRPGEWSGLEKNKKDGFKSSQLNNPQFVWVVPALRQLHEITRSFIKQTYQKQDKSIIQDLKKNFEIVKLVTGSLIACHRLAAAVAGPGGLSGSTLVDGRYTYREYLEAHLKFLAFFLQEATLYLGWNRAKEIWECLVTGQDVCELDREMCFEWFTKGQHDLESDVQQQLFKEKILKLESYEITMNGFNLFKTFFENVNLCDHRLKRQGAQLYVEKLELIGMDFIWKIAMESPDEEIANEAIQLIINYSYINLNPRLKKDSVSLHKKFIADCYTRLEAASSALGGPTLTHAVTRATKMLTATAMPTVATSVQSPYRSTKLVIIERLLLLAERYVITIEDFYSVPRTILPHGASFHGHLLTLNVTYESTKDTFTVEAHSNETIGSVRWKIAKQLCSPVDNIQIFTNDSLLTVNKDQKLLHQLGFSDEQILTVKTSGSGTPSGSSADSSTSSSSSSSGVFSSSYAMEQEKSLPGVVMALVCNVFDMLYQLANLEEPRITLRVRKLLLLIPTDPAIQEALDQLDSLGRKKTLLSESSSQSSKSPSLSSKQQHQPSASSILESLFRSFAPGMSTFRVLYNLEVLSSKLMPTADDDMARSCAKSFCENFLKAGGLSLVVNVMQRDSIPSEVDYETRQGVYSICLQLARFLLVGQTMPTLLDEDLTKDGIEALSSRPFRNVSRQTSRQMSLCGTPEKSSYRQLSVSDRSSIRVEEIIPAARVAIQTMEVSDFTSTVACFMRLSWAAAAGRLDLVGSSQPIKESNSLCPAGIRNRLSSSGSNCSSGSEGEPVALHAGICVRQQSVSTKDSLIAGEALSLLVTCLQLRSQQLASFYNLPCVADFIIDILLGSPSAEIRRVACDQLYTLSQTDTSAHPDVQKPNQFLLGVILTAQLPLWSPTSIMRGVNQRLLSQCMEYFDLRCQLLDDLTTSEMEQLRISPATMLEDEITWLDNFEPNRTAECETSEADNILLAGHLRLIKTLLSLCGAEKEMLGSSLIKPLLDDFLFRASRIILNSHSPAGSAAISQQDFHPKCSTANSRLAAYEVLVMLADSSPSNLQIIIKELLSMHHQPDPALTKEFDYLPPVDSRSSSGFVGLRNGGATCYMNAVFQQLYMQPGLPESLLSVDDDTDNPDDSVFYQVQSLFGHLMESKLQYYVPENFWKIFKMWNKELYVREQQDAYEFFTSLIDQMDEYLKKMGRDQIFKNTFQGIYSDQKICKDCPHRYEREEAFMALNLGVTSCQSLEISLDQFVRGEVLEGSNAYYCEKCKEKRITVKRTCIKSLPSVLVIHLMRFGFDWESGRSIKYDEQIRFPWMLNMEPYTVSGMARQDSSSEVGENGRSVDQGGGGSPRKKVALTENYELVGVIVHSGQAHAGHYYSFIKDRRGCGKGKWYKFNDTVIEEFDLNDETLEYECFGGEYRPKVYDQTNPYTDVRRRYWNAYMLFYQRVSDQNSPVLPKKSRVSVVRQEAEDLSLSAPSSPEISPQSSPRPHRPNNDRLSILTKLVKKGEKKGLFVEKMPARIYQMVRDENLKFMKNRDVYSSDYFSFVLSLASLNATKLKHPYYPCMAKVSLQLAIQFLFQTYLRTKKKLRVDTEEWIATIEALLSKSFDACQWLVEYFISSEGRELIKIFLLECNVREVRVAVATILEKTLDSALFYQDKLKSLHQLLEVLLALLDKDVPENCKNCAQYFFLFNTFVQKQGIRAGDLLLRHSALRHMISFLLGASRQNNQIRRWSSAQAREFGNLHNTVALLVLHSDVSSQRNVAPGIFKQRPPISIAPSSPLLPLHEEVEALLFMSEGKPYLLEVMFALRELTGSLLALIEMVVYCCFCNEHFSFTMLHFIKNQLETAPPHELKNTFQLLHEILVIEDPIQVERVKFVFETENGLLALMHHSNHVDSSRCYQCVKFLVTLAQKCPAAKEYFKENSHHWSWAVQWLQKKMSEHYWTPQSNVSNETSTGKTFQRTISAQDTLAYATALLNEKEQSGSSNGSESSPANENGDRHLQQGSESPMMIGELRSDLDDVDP
# Procedure, shortened: as §1
# [4] = molecular target: T3, USP25 (UniProt Q9UHP3)
# T3 sequence (whole entry): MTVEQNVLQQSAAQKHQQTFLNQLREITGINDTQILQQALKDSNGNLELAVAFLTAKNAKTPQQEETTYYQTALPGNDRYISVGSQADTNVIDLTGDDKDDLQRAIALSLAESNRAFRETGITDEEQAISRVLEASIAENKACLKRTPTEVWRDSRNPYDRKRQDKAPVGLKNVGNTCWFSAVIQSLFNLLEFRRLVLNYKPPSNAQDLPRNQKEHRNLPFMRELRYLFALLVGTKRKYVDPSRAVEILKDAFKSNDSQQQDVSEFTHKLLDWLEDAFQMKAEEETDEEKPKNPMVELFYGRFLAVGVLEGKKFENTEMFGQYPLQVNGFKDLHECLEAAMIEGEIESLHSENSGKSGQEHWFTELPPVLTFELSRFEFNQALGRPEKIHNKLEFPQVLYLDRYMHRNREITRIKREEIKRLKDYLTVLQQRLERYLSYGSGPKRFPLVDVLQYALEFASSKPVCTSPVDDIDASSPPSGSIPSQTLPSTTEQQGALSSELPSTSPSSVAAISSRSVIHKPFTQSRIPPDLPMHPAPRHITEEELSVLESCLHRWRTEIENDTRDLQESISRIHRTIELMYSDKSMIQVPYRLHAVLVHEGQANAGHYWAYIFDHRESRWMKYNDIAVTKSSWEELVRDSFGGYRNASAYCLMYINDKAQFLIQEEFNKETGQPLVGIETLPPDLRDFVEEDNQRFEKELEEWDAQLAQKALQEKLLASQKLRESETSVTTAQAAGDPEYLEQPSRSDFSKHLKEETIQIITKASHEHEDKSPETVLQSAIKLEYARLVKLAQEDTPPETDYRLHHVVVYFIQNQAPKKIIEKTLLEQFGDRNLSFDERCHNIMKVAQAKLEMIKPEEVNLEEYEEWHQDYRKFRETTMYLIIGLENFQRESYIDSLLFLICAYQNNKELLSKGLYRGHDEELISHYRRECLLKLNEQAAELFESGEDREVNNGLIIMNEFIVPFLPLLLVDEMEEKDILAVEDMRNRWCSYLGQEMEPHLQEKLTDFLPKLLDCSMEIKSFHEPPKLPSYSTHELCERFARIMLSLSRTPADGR
# Procedure, shortened: as §1
# [5] = molecular target: T4, USP28 (UniProt Q96RU2)
# T4 sequence (whole entry): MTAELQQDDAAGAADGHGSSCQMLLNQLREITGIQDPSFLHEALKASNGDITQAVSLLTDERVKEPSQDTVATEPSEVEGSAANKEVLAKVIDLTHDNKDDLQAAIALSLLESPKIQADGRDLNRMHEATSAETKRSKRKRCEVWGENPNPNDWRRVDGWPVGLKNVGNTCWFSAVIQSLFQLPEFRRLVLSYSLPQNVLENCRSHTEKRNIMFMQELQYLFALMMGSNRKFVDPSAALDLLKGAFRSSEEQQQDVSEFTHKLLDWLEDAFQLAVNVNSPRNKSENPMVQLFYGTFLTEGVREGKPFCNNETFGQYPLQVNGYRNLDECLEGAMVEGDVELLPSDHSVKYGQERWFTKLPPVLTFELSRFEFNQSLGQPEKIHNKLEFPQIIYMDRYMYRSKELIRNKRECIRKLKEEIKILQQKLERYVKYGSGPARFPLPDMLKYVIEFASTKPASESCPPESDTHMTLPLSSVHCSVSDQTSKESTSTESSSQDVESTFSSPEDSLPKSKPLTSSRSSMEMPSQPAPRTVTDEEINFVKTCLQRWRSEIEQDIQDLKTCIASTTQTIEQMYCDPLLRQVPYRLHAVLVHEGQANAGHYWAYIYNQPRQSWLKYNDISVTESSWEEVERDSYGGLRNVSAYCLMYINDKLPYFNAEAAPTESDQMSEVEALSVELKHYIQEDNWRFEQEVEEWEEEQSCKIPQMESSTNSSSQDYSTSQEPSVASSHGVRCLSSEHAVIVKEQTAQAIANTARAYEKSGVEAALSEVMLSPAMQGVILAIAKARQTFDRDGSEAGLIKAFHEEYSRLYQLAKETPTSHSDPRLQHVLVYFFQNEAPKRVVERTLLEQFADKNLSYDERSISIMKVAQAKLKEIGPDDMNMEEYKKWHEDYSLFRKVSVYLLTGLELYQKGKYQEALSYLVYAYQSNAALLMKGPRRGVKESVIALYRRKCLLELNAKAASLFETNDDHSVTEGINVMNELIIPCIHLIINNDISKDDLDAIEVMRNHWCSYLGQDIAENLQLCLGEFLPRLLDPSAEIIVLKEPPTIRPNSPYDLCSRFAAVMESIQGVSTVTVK
# Procedure, shortened: as §1
smiles,measurement,setting,value
CC(=O)Nc1ccc(NC(=O)CCl)cc1,log2 ratio of Biotin-Ahx-Ub-VS probe labelling,[1],-0.179
same,log2 ratio of Biotin-Ahx-Ub-VS probe labelling,[2],-0.0522
same,log2 ratio of Biotin-Ahx-Ub-VS probe labelling,[3],-0.314
same,log2 ratio of Biotin-Ahx-Ub-VS probe labelling,[4],-1.33 (active)
same,log2 ratio of Biotin-Ahx-Ub-VS probe labelling,[5],-0.938
